# In PMC4336329 (PLoS ONE, 2015):
# In all, about 310,000 compounds went through this assay and about 14,000 (4.5%) showed an effect of 50% or more. Effects have a minus sign here. The sample as a whole holds a higher share of strong results than the screen did.
# Biological target: human ether-à-go-go-related gene (hERG) potassium channel (human, UniProt Q12809)
# Test: primary screen, population patch clamp on CHO cells stably expressing hERG; higher = less effect of the substance
# 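Further: peak tail current of the secondary pulse compared with the same well before compound.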
# human ether-à-go-go-related gene (hERG) potassium channel, sequence (Q12809 whole entry, looked up): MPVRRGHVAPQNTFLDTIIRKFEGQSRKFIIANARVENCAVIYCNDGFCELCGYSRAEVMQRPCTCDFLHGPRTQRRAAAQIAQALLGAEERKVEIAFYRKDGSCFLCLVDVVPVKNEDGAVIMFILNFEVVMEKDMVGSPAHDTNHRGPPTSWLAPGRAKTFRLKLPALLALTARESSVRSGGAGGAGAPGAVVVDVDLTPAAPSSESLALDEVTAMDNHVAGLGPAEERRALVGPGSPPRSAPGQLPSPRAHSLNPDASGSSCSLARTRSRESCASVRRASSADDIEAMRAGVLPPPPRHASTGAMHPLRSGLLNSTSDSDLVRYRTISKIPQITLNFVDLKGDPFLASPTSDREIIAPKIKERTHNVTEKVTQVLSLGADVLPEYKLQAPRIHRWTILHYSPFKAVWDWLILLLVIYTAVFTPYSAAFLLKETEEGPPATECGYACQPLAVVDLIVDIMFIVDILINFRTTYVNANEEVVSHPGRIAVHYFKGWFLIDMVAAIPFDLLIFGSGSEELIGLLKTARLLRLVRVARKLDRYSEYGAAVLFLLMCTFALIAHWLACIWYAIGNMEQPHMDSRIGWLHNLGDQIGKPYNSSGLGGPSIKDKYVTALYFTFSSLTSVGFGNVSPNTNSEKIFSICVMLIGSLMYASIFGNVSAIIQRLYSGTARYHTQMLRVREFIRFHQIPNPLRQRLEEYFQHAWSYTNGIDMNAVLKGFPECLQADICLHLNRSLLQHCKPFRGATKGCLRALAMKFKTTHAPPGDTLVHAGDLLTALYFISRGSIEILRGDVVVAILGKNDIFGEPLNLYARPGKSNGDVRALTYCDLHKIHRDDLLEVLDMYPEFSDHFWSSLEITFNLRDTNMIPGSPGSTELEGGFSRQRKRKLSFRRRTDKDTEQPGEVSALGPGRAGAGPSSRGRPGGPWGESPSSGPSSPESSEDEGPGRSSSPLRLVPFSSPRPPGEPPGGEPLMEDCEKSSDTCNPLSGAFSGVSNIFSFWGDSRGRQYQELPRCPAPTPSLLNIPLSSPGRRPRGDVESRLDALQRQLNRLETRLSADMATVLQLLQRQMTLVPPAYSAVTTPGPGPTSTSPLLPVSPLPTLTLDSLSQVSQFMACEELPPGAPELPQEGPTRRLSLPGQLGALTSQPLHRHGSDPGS
row,SMILES,"hERG current change (%, negative = inhibition) at 10uM"
1,CCC(=NCCO)c1c(O)n(C2CCCCC2)c(=O)[nH]c1=O,-14.6%
2,Cc1ccccc1C(=O)NC(=S)NCCC1=CCCCC1,13.4%
3,Cc1c(CC(=O)O)c(=O)oc2cc(OCc3nn[nH]n3)ccc12,-0.585%
4,O=P(O)(CCc1ccccn1)CN1CCCCC1,-67.6%
5,COc1ccccc1NC(=O)COc1ccccc1,10.9%
6,c1cc(C2CCN(Cc3nc(-c4ccc5c(c4)OCO5)no3)CC2)ccn1,-19.7%
7,CCCN=C1CC(C)(C)CC(=O)/C1=C(/O)CCCN1C(=O)c2ccccc2C1=O,-11.4%
8,CCOc1ccc2nc(SC3CC(=O)N(c4ccc(C)cc4)C3=O)sc2c1 (stereo not shown),-6.29%
9,COc1ccc(C(C(=O)NCc2ccc(F)cc2)N(Cc2cccnc2)C(=O)c2snc(C(N)=O)c2N)cc1 (stereo not shown),-62%
10,COc1ccc(/C=C2\SC(=O)N(CCC(=O)NCCCn3ccnc3)C2=O)cc1,-43.2%
11,CCOC(=O)c1cc2c(ccn2C)n1CC(=O)N1CCC(Cc2ccccc2)CC1,-24.1%
12,Cc1nc(N=C(N)N)nc2c(C)cccc12,25.2%
13,CCOC(=O)c1ccc(NC(=S)N(CCN2CCCCCC2)Cc2cccs2)cc1,-11.6%
14,O=C(/C=C/c1ccccc1[N+](=O)[O-])N1CCN(c2ccccc2F)CC1,-13.8%
15,O=C1Nc2ccc([N+](=O)[O-])cc2OC1CCN1CCN(c2ccccc2)CC1 (stereo not shown),-47.4%
16,Cc1cc(-n2c(=O)c(C#N)cc3c(=O)n4ccccc4nc32)no1,-17%
17,C=C[C@]1(C)C[C@@H](OC(=O)CSCCN(CC)CC)[C@]2(C)C(C)CC[C@]3(CCC(=O)[C@H]32)[C@@H](C)[C@@H]1O.O=C(O)/C=C/C(=O)O (stereo partly shown),-68.3%
18,CCOc1ccc(OCCOCCN2CCOCC2)cc1.O=C(O)C(=O)O,0.827%
19,Cc1cc2nc(/N=C(\N)NC(=O)N3c4ccccc4Sc4ccccc43)nc(C)c2cc1C,-38.9%
20,CC(NC(=O)CN1CCN(S(=O)(=O)c2ccc(Br)cc2)CC1)c1ccccc1 (stereo not shown),-36.9%
21,O=C(NCc1ccc(F)cc1)C(c1ccccc1)c1ccccc1,4.43%
22,COCc1cc(OC(=O)N(C)C)nc2c1c(C)nn2C,-9.48%

row,SMILES,"hERG current change (%, negative = inhibition) at 10uM"
1,Cc1ccccc1N/N=C/c1sc(=O)n(Cc2cccc(C(=O)O)c2)c1Cl,38.9%
2,CCOc1ccc2[nH]c3c(N4CCC5(CC4)OCCO5)ncnc3c2c1,5.84%
3,Cn1c(=O)c2c(nc(CN3CCN(Cc4ccccc4)CC3)n2Cc2ccc(F)cc2)n(C)c1=O,-67.2%
4,O=S(=O)(NC(=NC1CCCCC1)c1ccccc1F)c1ccccc1,10.4%
5,O=C(CSc1nc(-c2ccccc2)cs1)NCc1ccco1,-14.9%
6,O=C(CSc1nc2ccsc2c(=O)n1CC1CCC(C(=O)O)CC1)c1ccc(Cl)cc1 (stereo not shown),33.9%
7,COc1cc(/C=C/C(=O)O)cc(S(=O)(=O)Nc2ccc3cn[nH]c3c2)c1OC,9.74%
8,O=C(CCn1nc(-c2ccccc2)ccc1=O)N1CCCC1,-45%
9,C/C(=N\Nc1nncc2ccccc12)c1ccc(OCC(=O)N(C)C)cc1,8.27%
10,Cc1ccc(NC(=O)/C(=C/c2cccs2)NC(=O)c2ccco2)cc1,6.71%
11,CCOC(=O)C1(CCc2ccccc2)CCN(C(=O)CCn2cncn2)CC1,-63.2%
12,COc1ccccc1C1CC(c2ccccc2)=NN1C(=O)c1ccccc1 (stereo not shown),11.9%
13,Cc1ccc(NC(=O)NNC(=O)C2CC(c3cccnc3)=NO2)cc1 (stereo not shown),4.19%
14,COC(=O)c1ccccc1S(=O)(=O)N1CCC(C(=O)OCc2ccc([N+](=O)[O-])cc2)CC1,-57.1%
15,CC(=O)N1CCN(C(=O)CCc2nc3ccccc3c(=O)[nH]2)CC1,2.7%
16,CCC1=C2CC[C@H]3C(=O)N(CC)C(=O)[C@H]3[C@H]2[C@@]2(Cc3ccccc3)C(=NCCOC)OC(=O)N2C1=O,10%
17,COc1cccc(CN2CCN(C(=O)CC(C)C)CC2)c1,-13.1%
18,C=CCNc1ncnc2c1cnn2-c1ccc(C)cc1C,3.76%
19,COc1ccc(/C=C/C(=O)N/C(=C\c2ccco2)C(=O)NCCc2nc3ccccc3[nH]2)cc1,-72.7%
20,O=C(Nc1cc(C(F)(F)F)ccc1N1CCCCC1)c1ccco1,21.2%
21,Cc1ccccc1OCCCN1CCOCC1,9.44%
22,O=C(CN1CCN(c2ccccn2)CC1)Nc1cc(C(F)(F)F)ccc1Cl,-3.6%

row,SMILES,"hERG current change (%, negative = inhibition) at 10uM"
1,CCOc1cc2c(cc1OCC)-n1cccc1C(c1ccccc1OC)NC2.Cl (stereo not shown),-7.52%
2,CN(CC(=O)Nc1ccccc1Br)C(=O)CCC1CCCC1,9.57%
3,COc1cc(CNCCc2ccc(F)cc2)ccc1OCc1ccc(Cl)nc1.Cl,-68.2%
4,CCN(CC)C(=O)c1ccc(NC(=O)c2ccc(N3CCCC3=O)cc2)cc1,5.47%
5,Nc1cc(=O)[nH]c(=O)n1-c1ccc(Cl)cc1,15.2%
6,Cc1ccc(CNS(=O)(=O)c2ccc3c(c2)NC(=O)C(C)S3)cc1 (stereo not shown),-1.22%
7,O=C(C[n+]1ccc(C(=O)NCc2ccccc2)cc1)c1ccc2c(c1)OCCO2.[Br-],12.9%
8,CCCCCCN1C=CC(=C/C=C(\C#N)C(=O)OCC)C=C1,-4.32%
9,COc1ccc(S(=O)(=O)CCC(=O)Nc2c(C)cccc2C)cc1,23%
10,Cc1csc(NC(=O)c2cc3c(s2)-c2ccccc2OC3)n1,3.36%
11,CC(C)NC(=NCc1ccc(Cl)cc1Cl)Nc1ccccc1,-53%
12,CCOc1ccc(NC(=O)c2c(NC(=O)CNCCN3CCOCC3)sc3c2CCC3)cc1,-69.3%
13,CCn1nnc(-c2ccccc2NC(=O)c2ccc(-n3cnnn3)cc2)n1,-21.9%
14,O=C(O)Cn1c2c(c3ccccc31)CCCC2,7.39%
15,CCC(CC)COC(=O)C(C#N)c1nc2ccccc2nc1N1CCN(CC)CC1 (stereo not shown),-72.7%
16,O=C(CN(Cc1ccco1)C(=O)c1cc(=O)[nH]c2ccccc12)Nc1ccccc1Br,-53.5%
17,CC(O)c1ccc2c(c1)OCCOCCN(C)CCOCCO2 (stereo not shown),-1.64%
18,Cc1ccc(-c2nc(NCc3ccco3)c3ccccc3n2)cc1,4.65%
19,CCOC(=O)c1cnc2c(cnn2C)c1NCc1ccc(OC)cc1,16%
20,O=c1oc2ccccc2cc1-c1cn2cccnc2n1,1.91%
21,O=C(c1ccc(NS(=O)(=O)c2ccccc2)cc1)N1CCN(Cc2ccc3c(c2)OCO3)CC1,-63.8%
22,CCOC(=O)Cc1cc(OC)c(OC)cc1Cc1cc(OC)c(OC)cc1CC(=O)OCC,9.74%

row,SMILES,"hERG current change (%, negative = inhibition) at 10uM"
1,O=C(CNC(=O)C1COc2ccccc2O1)N/N=C\c1ccccc1Cl (stereo not shown),4.64%
2,COCCCC1CCN(Cc2cn[nH]c2-c2cc(OC)c(OC)c(OC)c2)CC1,-61.8%
3,Cc1nc2cc(C(=O)OCC(=O)Nc3cccc(Cl)c3)ccc2n1-c1ccccc1,-13.6%
4,C[C@]12CC[C@H](O)C[C@@H]1CC[C@@H]1[C@@H]2CC[C@]2(C)C(=O)CC[C@@H]12,-58.3%
5,O=C(Nc1nc2ccc(F)cc2s1)C1CC(=O)N(c2ccc3c(c2)OCCO3)C1 (stereo not shown),-8.48%
6,CCC1CCCCN1c1nc(-c2ccncc2)nc2ccccc12 (stereo not shown),-42.5%
7,CCOc1ccc(OCCOCCN2CCc3ccccc3C2)cc1,-74.8%
8,COc1ccc(-n2c(-c3ccccc3Br)nc3ccccc3c2=O)cc1,-20.9%
9,CC(C)=CCN1CCN(Cc2nc(-c3ccc(F)cc3)cs2)CC1CCO (stereo not shown),-69%
10,Cc1cccc(Cn2c(N3CCc4ccccc4C3)nc3c2c(=O)[nH]c(=O)n3C)c1,-4.89%
11,O=C(Cn1ncc2c3ccccc3n(Cc3ccccc3)c2c1=O)NCCCN1CCCC1,-72.5%
12,Cl.Fc1ccc(Nc2nc(N3CCOCC3)c3ccccc3n2)cc1,-2.91%
13,CCC(C)(C)n1nnnc1C(c1ccc(OC)c(OC)c1)N1CCN(c2ccccc2)CC1 (stereo not shown),-39.5%
14,CC1(C)Cc2ccccc2-c2nnc(SCc3ccc(C#N)cc3)n21,-58.9%
15,CC(C)Sc1nc2c(cnn2-c2ccc(Cl)cc2)c(=O)[nH]1,26.2%
16,O=C(C1CCC1)N1CCN(S(=O)(=O)c2ccc(F)cc2)CC1,11.4%
17,Cc1ccccc1S(=O)(=O)Cc1ccc(C(=O)NCCCN2CCCC(C)C2)o1 (stereo not shown),-21.1%
18,CC(C)C(=O)Nc1ccc(NC(=O)c2ccc3c(c2)OCO3)cc1,10.2%
19,Cn1c(SCC(=O)c2ccccc2)nnc1-c1ccco1,-39.5%
20,COc1ccccc1NC(=O)C1CCN(C(=O)C2CC(=O)N(c3ccc(C)cc3)C2)CC1 (stereo not shown),-9.15%
21,Cc1sc2ncnc(NCC3COc4ccccc4O3)c2c1C (stereo not shown),-13.6%
22,CNS(=O)(=O)c1ccc(NC(=S)Nc2ccc3c(c2)OCO3)cc1,8.16%
